# Test results: PubChem BioAssay (EPA / NIEHS)
# Inconclusive results are not listed. Calls of active or inactive are those of the source. How the source made its calls: active means hit-call score of the fitted dose curve at least 0.9, where 1 is the maximum; inconclusive means response in the unintended direction; inactive means score below 0.9.
# Tested on: not listed separately
# Assay: TOX21_p53_BLA_p2_viability: Viability Assessment in the Tox21 HCT-116 p53 Agonism Beta-lactamase Assay, Phase 2 (AID 2283591);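 further: compound exposure lasted 16 h at 37 °C; actives lower the ATP signal meaning cytotoxicity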
# Outline: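 HCT-116 p53-bla cells (4000/well) rested 5 h at 37C, then received compounds in DMSO (217-fold dilution) for 16 h at 37C, 5% CO2. After the CCF4 read, CellTiter-Glo was added; ATP luminescence was read after 30 min at room temperature.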
Structure (SMILES),outcome,AC50
C=CCOC(=O)/C=C\C(=O)OCC=C,inactive,
O=S(=O)(O)c1cc(O)c(O)c(S(=O)(=O)O)c1,inactive,
O=C(Nc1cccc(Cl)c1)OCC#CCCl,,67.5 µM (active)
CCCCCCCC(=O)N(C)C,inactive,
CCO[Si](CC)(OCC)OCC,inactive,
O=S(=O)(O)c1cc(S(=O)(=O)O)c2c(N=Nc3ccccc3)c(O)ccc2c1,inactive,
CCCC(O)C(CC)CO (stereo unspecified),inactive,
CC(C)=CC(=O)O,inactive,
CC1=CCC(=C(C)C)CC1,inactive,
CCC(=O)OC(C)(C)C1CC=C(C)CC1 (stereo unspecified),inactive,
CC(C)N1C(=O)c2ccccc2C1=O,inactive,
CC(C)=CCCC(C)=CC(=O)O,inactive,
C[Si]1(C)N[Si](C)(C)N[Si](C)(C)N1,inactive,
CCCCOC(=O)C(C)OC(=O)CCC (stereo unspecified),inactive,
CC(C)(C)c1cccc(O)c1,inactive,
O=C(C=Cc1ccccc1)OCCCc1ccccc1,inactive,
CCCCCC1CCC(=O)O1 (stereo unspecified),inactive,
CC(C)COC(=O)c1ccccc1,inactive,
CNC(=C[N+](=O)[O-])NCCSCc1ccc(CN(C)C)o1,inactive,
C1=COCCC1,inactive,
CC(C)Cc1ccc(C(C)C(=O)O)cc1 (stereo unspecified),inactive,
CCCCCCCCCCCCS,inactive,
C=C(C)C(=O)OCCC[Si](OC)(OC)OC,inactive,
CCCCC1CCCCC(=O)O1 (stereo unspecified),inactive,
CN(C)CCCNCCCN(C)C,inactive,
CC1=CC(C)C(C=O)C(C)C1 (stereo unspecified) (tested in a mixture with another compound),inactive,

# Target: Cellular tumor antigen p53 (Homo sapiens) (UniProt P04637)
# Assay: TOX21_p53_BLA_p2_ratio: Tox21 HCT-116 p53 Agonism Beta-lactamase Assay, Ratio, Phase 2 (AID 2283592)
# Outline: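 Read-out is the blue/green (460/530 nm, 405 nm excitation) ratio after 2 h CCF4-AM loading, fitted as gain versus DMSO. Compounds, pinned at 217-fold dilution from DMSO stocks, stayed 16 h on HCT-116 beta-lactamase reporter cells seeded 5 h earlier.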
# Cellular tumor antigen p53 (Homo sapiens), sequence (P04637 whole entry, looked up): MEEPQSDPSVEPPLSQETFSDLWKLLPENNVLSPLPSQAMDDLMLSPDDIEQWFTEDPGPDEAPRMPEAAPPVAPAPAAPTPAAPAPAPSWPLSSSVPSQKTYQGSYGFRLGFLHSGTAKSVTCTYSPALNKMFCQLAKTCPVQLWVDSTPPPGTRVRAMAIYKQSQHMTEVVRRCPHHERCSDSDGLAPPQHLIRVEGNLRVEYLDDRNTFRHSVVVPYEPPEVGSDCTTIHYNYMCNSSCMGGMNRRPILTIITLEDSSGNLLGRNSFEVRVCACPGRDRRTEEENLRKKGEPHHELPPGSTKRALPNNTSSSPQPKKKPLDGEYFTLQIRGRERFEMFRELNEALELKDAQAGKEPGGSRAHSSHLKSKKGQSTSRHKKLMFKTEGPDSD
row,Structure (SMILES),outcome
1,C=CCOC(=O)/C=C\C(=O)OCC=C,inactive
2,O=S(=O)(O)c1cc(O)c(O)c(S(=O)(=O)O)c1,inactive
3,CCCCCCCC(=O)N(C)C,inactive
4,C=CC(C)(CCC=C(C)C)OC(=O)CC (stereo unspecified),inactive
5,O=C(O)c1cc(C(=O)O)c(C(=O)O)cc1C(=O)O,inactive
6,CCCC(O)C(CC)CO (stereo unspecified),inactive
7,CCCCC(CC)COC(=O)COc1ccc(Cl)cc1C (stereo unspecified),inactive
8,CC(=O)c1cccnc1,inactive
9,C=CCS(=O)(=O)O,inactive
10,CC(C)N1C(=O)c2ccccc2C1=O,inactive
11,c1ccc(-c2nn[nH]n2)cc1,inactive
12,N#CCCCC(C#N)CCC#N (stereo unspecified),inactive
13,CCCCOC(=O)C(C)OC(=O)CCC (stereo unspecified),inactive
14,CC(C)(C)c1cccc(O)c1,inactive
15,CCCCCC1CCC(=O)O1 (stereo unspecified),inactive
16,CC(C)COC(=O)c1ccccc1,inactive
17,CCC(C)(CCCC(C)C)OC(C)=O (stereo unspecified),inactive
18,C1=COCCC1,inactive
19,CC(C)Cc1ccc(C(C)C(=O)O)cc1 (stereo unspecified),inactive
20,CCCCCCCCCCCCS,inactive

# Tested on: not listed separately
# Assay: TOX21_p53_BLA_p3_viability: Viability Assessment in the Tox21 HCT-116 p53 Agonism Beta-lactamase Assay, Phase 3 (AID 2283593);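 further: cells exposed to compound for 16 h before reading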
# Outline: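 HCT-116 cells (4000/well) rested 5 h at 37C, then got DMSO compounds by pin tool (217-fold dilution) for 16 h at 37C, 5% CO2. After the bla read, CellTiter-Glo was added and luminescence read at 30 min, room temperature.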
Structure (SMILES),outcome,AC50
O=S(=O)(O)c1cc(O)c(O)c(S(=O)(=O)O)c1,inactive,
O=C(Nc1cccc(Cl)c1)OCC#CCCl,,69.2 µM (active)
CC1=CC(=O)[C@H]2C[C@@H]1C2(C)C,inactive,
O=S(=O)(O)c1cc(S(=O)(=O)O)c2c(N=Nc3ccccc3)c(O)ccc2c1,inactive,
CC(C)=CC(=O)O,inactive,
CC1=CCC(=C(C)C)CC1,inactive,
CCCCC(CC)COC(=O)COc1ccc(Cl)cc1C (stereo unspecified),inactive,
C=CCS(=O)(=O)O,inactive,
CC(C)CCCC(C)(C)O,inactive,
CC(C)=CCCC(C)=CC(=O)O,inactive,
c1ccc(-c2nn[nH]n2)cc1,inactive,
N#CCCCC(C#N)CCC#N (stereo unspecified),inactive,
CC(C)COC(=O)c1ccccc1,inactive,
CNC(=C[N+](=O)[O-])NCCSCc1ccc(CN(C)C)o1,inactive,
CCCCC1CCCCC(=O)O1 (stereo unspecified),inactive,

# Target: Cellular tumor antigen p53 (Homo sapiens) (UniProt P04637)
# Assay: TOX21_p53_BLA_p3_ratio: Tox21 HCT-116 p53 Agonism Beta-lactamase Assay, Ratio, Phase 3 (AID 2283596)
# Outline: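 Cells were seeded at 4000/well, rested 5 h at 37C, then dosed with DMSO compound solutions (217-fold dilution) for 16 h. CCF4-AM substrate was loaded for 2 h at room temperature, and the 460/530 nm emission ratio was fitted for gain of signal versus DMSO.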
Structure (SMILES),outcome,AC50
C=CCOC(=O)/C=C\C(=O)OCC=C,inactive,
O=C(Nc1cccc(Cl)c1)OCC#CCCl,,13.4 µM (active)
CCCCCCCC(=O)N(C)C,inactive,
CC1=CC(=O)[C@H]2C[C@@H]1C2(C)C,inactive,
C=CC(C)(CCC=C(C)C)OC(=O)CC (stereo unspecified),inactive,
CCO[Si](CC)(OCC)OCC,inactive,
O=C(O)c1cc(C(=O)O)c(C(=O)O)cc1C(=O)O,inactive,
O=S(=O)(O)c1cc(S(=O)(=O)O)c2c(N=Nc3ccccc3)c(O)ccc2c1,inactive,
CCCC(O)C(CC)CO (stereo unspecified),inactive,
CC(C)=CC(=O)O,inactive,
CC1=CCC(=C(C)C)CC1,inactive,
CCCCC(CC)COC(=O)COc1ccc(Cl)cc1C (stereo unspecified),inactive,
CCCCCC#CC(=O)OC,inactive,
CC(=O)c1cccnc1,inactive,
CCC(=O)OC(C)(C)C1CC=C(C)CC1 (stereo unspecified),inactive,
C=CCS(=O)(=O)O,inactive,
CC(C)CCCC(C)(C)O,inactive,
CC(C)=CCCC(C)=CC(=O)O,inactive,

Structure (SMILES),outcome,AC50
c1ccc(-c2nn[nH]n2)cc1,inactive,
C[Si]1(C)N[Si](C)(C)N[Si](C)(C)N1,inactive,
CCCCOC(=O)C(C)OC(=O)CCC (stereo unspecified),inactive,
CC(C)(C)c1cccc(O)c1,inactive,
C=COCC1CCC(COC=C)CC1 (stereo unspecified),inactive,
O=C(C=Cc1ccccc1)OCCCc1ccccc1,inactive,
CCCCCC1CCC(=O)O1 (stereo unspecified),inactive,
CC1=CCC(C(C)C)=CC1,inactive,
CC(C)COC(=O)c1ccccc1,inactive,
CCOC(=O)CCCCCCCCC(=O)OCC,inactive,
C1=COCCC1,inactive,
CC(C)Cc1ccc(C(C)C(=O)O)cc1 (stereo unspecified),inactive,
CCCCCCCCCCCCS,inactive,
C=C(C)C(=O)OCCC[Si](OC)(OC)OC,inactive,
CCCCC1CCCCC(=O)O1 (stereo unspecified),inactive,
CN(C)CCCNCCCN(C)C,inactive,
CC1=CC(C)C(C=O)C(C)C1 (stereo unspecified) (tested in a mixture with another compound),inactive,
